The record followed here is PubChem BioAssay (NCATS).

Results filed as inconclusive are left out. The source made the active and inactive calls. Unless noted, calls follow the shape of the dose curve; as a rule, active = well fitted curve in the direction sought with a large enough effect; inconclusive = small, poorly fitted or top-dose-only effect, or another doubt; inactive = no such curve, though single readings can be large; an effect the other way counts as inactive or inconclusive.

Assay [1] in a line: qHTS for differential inhibitors of proliferation of Plasmodium falciparum line HB3 (AID 1886).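 Also: parasites grown with compound for 72 h before SYBR Green readout.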 Also: potency is read from the fitted curve at half-maximal effect. The note with it: Potency: Plasmodium falciparum HB3 proliferation inhibition. A general note: qHTS replaces the single test concentration by a dilution series.
In assay [2] the target is Ferritin light chain (Equus caballus) (UniProt P02791). Kind of assay: qHTS Validation Assay for Identification of Novel General Anesthetics (AID 2323). Also: series mostly up to about 77 µM. In short, it runs like this:
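10 uM horse-spleen apoferritin + 1-AMA (50% saturated, PBS); cpd pin-transferred, 10 min RT. Ex 380/Em 535 nm endpoint. Activity normalized between free 1-AMA and 1-AMA/apoferritin; 4-parameter Hill fit of concentration-response.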

The target in assay [3] is ATP-dependent DNA helicase Q1 (Homo sapiens) (UniProt P46063). Kind of assay: qHTS Validation Assay for Inhibitors of RecQ-Like Dna Helicase 1 (RECQ1) (AID 2353). In short, it runs like this: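 50 nM RECQ1T1 preincubated 15 min with compound in Tris pH 8.0 buffer with MgCl2, DTT, Tween-20 and 2.5 ug/ml poly(dI-dC); started with 200 nM TAMRA/BHQ-2 forked duplex and 2 mM ATP. Unwinding read as fluorescence (525/598 nm), two reads 2 h apart.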
ATP-dependent DNA helicase Q1 (Homo sapiens), sequence (P46063 whole entry, looked up): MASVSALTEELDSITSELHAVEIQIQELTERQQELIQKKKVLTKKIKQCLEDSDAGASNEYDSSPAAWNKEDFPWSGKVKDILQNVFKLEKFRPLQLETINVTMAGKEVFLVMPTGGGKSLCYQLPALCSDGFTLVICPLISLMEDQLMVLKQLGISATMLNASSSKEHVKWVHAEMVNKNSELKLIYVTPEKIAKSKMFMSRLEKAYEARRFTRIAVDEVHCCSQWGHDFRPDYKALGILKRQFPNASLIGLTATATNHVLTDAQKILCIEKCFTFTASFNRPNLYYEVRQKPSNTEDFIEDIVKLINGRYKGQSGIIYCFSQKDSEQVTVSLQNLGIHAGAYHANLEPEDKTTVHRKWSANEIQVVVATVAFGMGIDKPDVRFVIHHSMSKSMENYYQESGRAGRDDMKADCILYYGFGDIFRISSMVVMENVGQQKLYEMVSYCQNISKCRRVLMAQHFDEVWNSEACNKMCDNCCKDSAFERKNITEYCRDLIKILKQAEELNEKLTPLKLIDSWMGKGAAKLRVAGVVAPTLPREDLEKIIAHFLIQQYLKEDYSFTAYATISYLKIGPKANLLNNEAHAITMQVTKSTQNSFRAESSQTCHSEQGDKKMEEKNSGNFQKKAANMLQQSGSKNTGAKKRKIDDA

In assay [4] the target is RecQ-like DNA helicase BLM (Homo sapiens) (UniProt P54132). The assay is described as follows: qHTS Validation Assay for Inhibitors of Bloom's syndrome helicase (BLM) (AID 2364). In short, it runs like this:
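50 nM BLM preincubated 15 min at room temperature with compound in pH 8.0 Tris buffer containing 2.5 ug/ml poly(dI-dC); started with 200 nM TAMRA/BHQ-2 forked duplex and 2 mM ATP (final). Unwinding read as TAMRA fluorescence increase, two reads 2 h apart.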

Assay [5] is described as follows: High Content Imaging Cell-Based qHTS for Inhibitors of the mTORC1 Signaling Pathway in MEF (Tsc2-/-, p53-/-) Cells (AID 2666).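 Also: percent of cells scored positive for phospho-rpS6 Ser235/236 immunostaining by imaging.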 Also: potency is read from the fitted curve at half-maximal effect. In short, it runs like this:
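Phospho-rpS6 (Ser235/236) immunofluorescence, normalized and scored as % positive cells using rapamycin and DMSO controls, was read in empty-vector Tsc2-/-, p53-/- MEFs after 24 h compound exposure at 37 C; propidium iodide counted cells.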

Assay [6] can be described thus: High Content Imaging Cell-Based qHTS for Inhibitors of the mTORC1 Signaling Pathway in MEF Cells (AID 2667). Also: potency is read from the fitted curve at half-maximal effect. In short, it runs like this:
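WT MEFs (Tsc2-/-, p53-/- re-expressing Tsc2), in DMEM + 10% FBS, were treated with compound for 24 h at 37 C. Cells were then fixed and stained for phospho-rpS6 Ser235/236 with propidium iodide as cell count. Values are % positive cells, with thresholds set against rapamycin-treated cells.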

A short description of assay [7]: Cytometry Cell-Based qHTS for Inhibitors of the mTORC1 Signaling Pathway in MEF cells (AID 2668). Also: potency is read from the fitted curve at half-maximal effect. In short, it runs like this:
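Read-out: phospho-rpS6 Ser235/236 immunofluorescence normalized to propidium iodide intensity, scored as % active cells against a rapamycin (7.5 nM) threshold. Cells: Tsc2-/-, p53-/- MEFs stably expressing WT Tsc2, compound-treated 24 hrs at 37 degree Celsius.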

The nature of assay [8]: Validation screen for inhibitors of Lassa infection (AID 463096; calls by dose curve; also: potency is read from the fitted curve at half-maximal effect).
Assay [9] can be described thus: Validation screen for small molecules that induce DNA re-replication in MCF 10A normal breast cells (AID 463097). Also: nearly all actives have a fitted effect of over 60% in size. Also: potency is read from the fitted curve at half-maximal effect. In short, it runs like this: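 250 MCF 10A cells/well; compound pin-transferred; 48 hr, 37 C, 5% CO2; Hoechst 40 min; imaged 405/500-530 nm. Hits = more high-intensity nuclei.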
The target in assay [10] is Ubiquitin carboxyl-terminal hydrolase 2 (Homo sapiens) (UniProt O75604). The assay is described as follows: qHTS Validation Assay for Inhibitors of Ubiquitin-specific Protease USP2a Using CHOP2 as the Reporter (AID 463106). In short, it runs like this: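 USP2 core (10 nM final) was preincubated with compound 30 min at RT in pH 8.0 Tris/CaCl2/beta-ME/CHAPS buffer. Ub-CHOP2 and reporter substrate (25 nM final each) were then added, with fluorescence (Ex 485/Em 531) read after 60 min. Data were normalized to NEM full inhibition and fitted to concentration-response curves.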

Assay [11] concerns the target DNA polymerase III PolC-type (Bacillus subtilis (strain 168)) (UniProt P13267). The assay is described as follows: qHTS Validation Assay for the Inhibitors of DNA Replication in Gram-Positive Bacteria (AID 485295).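 Also: reconstituted holoenzyme with PolC plus beta clamp SSB and primase; PicoGreen fluorescence of double-stranded DNA made on primed circular M13 template; series mostly up to about 57 µM.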 In short, it runs like this:
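PicoGreen fluorescence (ex 480–485/em 535–540 nm) reports dsDNA synthesized on ssM13Gori template with dNTPs/NTPs. Enzyme: holoenzyme rebuilt from purified PolC, beta subunit, SSB and primase. Compound preincubated before substrate addition; RT throughout.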

The target in assay [12] is Tumor susceptibility gene 101 protein (Homo sapiens) (UniProt Q99816). The assay is described as follows: qHTS Validation Assay for Iinhibitors of HIV-1 Budding by Blocking the Interaction of PTAP/TSG101 (AID 485342; calls by dose curve). In short, it runs like this:
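FP read-out: FITC-PTAP peptide, 50 nM final, binding Tsg101 binding domain, 10 uM final; 20 min r.t.; 10 mM HEPES pH 7.5, 0.15 M NaCl, 0.01% Tween 20, 3 mM EDTA, 0.1 mM TCEP.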

The nature of assay [13]: qHTS Validation Assay to Find Inhibitors of Chronic Active B-Cell Receptor Signaling (AID 485345; active = well fitted curve in the direction sought with a large enough effect in the main read-out, with a control signal flat, not every such curve was filed as active; also: potency is read from the fitted curve at half-maximal effect). In short, it runs like this:
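TMD8 ABC-DLBCL cells stably carrying doxycycline-inducible IkappaBalpha–green luciferase fusion plus unfused red luciferase; compounds 46 uM to 3 nM, 4 h at 37C with doxycycline. Corrected green/red luminescence ratio normalized to 10 uM MG-132 and basal cell wells; curves fitted.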

Assay [14] has as its target Beta-2 adrenergic receptor (Homo sapiens) (UniProt P07550). Kind of assay: qHTS validation assay of beta-arrestin-biased ligands of beta2-adrenergic receptor (AID 485366). In short, it runs like this:
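Luminescence from a tTA-responsive luciferase, induced when recombinant beta-arrestin is recruited to recombinant beta2-AR, served as the agonism signal. Cells were exposed to compound for 18 hr at 37 degrees C; titrations spanned up to 46 microM.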

A short description of assay [15]: qHTS Assay for Modulators of Human Peripheral Myelin Protein 22 (PMP22) Expression/Activity (AID 1967; active = well fitted curve in the direction sought with a large enough effect in the signal ratio; the % refers to the signal ratio). In short, it runs like this: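 Mouse MSC80 Schwann line, Pmp22 promoter–CBG68 reporter, EF-alpha–CBR internal control. 24h compound exposure, 37 °C/5% CO2, DMEM + 10% FBS. Readout: corrected green/red luminescence ratio, normalized to untreated cells; concentration-response curves fitted and classified.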

A short description of assay [16]: Cytometric Cell-Based qHTS for Inhibitors of the mTORC1 Signaling Pathway in MEF (Tsc2-/-, p53-/-) Cells (AID 2660). Also: potency is read from the fitted curve at half-maximal effect. In short, it runs like this: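 Percent of cells positive for normalized phospho-S6 staining is reported, with the cutoff set from rapamycin (7.5 nM) versus DMSO wells. Tsc2-/-, p53-/- MEFs received compound for 24 hrs.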
Assay [17] concerns the target ATP-dependent 6-phosphofructokinase (Trypanosoma brucei brucei) (UniProt O15648). The assay is described as follows: qHTS Validation Assay to Find Inhibitors of T. brucei phosphofructokinase (AID 485368). In short, it runs like this: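 Activity was normalized between 1x (1.25 nM) PFK wells as no inhibition and enzyme-free wells as full inhibition, from luminescence after ADP-Glo detection of ADP made from 0.5 mM F6P and 0.1 mM ATP over 45 min.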

Assay [18] in a line: qHTS Assay for Identification of Small Molecule Inducers of Hypoxia Response (AID 2120; active = well fitted curve in the direction sought with a large enough effect in the signal ratio, with a control signal flat, not every such curve was filed as active; the % refers to the signal ratio). In short, it runs like this:
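HRE-bla ME-180 cells in Opti-MEM with 0.5% dialyzed FBS, pre-plated 4-5 h, then compound titration for 17 h at 37 degrees Celsius. CCF4 loaded 2.5 h at room temperature; 460/530 nm ratio gave %Activity and AC50 for induction.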

Beta-2 adrenergic receptor (Homo sapiens), sequence (P07550 whole entry, looked up): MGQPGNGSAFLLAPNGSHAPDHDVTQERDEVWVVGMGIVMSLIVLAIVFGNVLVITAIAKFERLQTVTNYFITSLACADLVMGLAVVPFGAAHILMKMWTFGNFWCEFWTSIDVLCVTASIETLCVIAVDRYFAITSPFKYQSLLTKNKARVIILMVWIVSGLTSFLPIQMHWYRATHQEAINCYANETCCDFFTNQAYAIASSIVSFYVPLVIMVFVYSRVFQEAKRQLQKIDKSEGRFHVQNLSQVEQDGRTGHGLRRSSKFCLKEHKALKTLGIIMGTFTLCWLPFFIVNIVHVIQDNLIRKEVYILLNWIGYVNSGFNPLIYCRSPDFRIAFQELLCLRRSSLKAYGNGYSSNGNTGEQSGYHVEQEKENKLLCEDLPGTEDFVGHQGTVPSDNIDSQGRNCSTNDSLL
ATP-dependent 6-phosphofructokinase (Trypanosoma brucei brucei), sequence (O15648 whole entry, looked up): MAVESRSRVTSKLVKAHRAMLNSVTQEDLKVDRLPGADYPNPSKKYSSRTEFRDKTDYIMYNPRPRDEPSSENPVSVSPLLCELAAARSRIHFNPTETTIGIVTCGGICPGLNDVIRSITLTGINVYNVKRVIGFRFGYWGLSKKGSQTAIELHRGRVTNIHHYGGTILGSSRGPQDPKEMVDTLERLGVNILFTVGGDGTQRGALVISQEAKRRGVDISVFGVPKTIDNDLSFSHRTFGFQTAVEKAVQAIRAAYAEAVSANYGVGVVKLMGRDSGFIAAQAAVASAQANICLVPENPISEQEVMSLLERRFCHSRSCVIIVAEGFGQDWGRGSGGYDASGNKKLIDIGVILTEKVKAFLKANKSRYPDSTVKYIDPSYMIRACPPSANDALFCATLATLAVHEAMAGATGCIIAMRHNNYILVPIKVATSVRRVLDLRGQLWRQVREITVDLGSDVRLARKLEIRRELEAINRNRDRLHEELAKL
RecQ-like DNA helicase BLM (Homo sapiens), sequence (P54132 whole entry, looked up): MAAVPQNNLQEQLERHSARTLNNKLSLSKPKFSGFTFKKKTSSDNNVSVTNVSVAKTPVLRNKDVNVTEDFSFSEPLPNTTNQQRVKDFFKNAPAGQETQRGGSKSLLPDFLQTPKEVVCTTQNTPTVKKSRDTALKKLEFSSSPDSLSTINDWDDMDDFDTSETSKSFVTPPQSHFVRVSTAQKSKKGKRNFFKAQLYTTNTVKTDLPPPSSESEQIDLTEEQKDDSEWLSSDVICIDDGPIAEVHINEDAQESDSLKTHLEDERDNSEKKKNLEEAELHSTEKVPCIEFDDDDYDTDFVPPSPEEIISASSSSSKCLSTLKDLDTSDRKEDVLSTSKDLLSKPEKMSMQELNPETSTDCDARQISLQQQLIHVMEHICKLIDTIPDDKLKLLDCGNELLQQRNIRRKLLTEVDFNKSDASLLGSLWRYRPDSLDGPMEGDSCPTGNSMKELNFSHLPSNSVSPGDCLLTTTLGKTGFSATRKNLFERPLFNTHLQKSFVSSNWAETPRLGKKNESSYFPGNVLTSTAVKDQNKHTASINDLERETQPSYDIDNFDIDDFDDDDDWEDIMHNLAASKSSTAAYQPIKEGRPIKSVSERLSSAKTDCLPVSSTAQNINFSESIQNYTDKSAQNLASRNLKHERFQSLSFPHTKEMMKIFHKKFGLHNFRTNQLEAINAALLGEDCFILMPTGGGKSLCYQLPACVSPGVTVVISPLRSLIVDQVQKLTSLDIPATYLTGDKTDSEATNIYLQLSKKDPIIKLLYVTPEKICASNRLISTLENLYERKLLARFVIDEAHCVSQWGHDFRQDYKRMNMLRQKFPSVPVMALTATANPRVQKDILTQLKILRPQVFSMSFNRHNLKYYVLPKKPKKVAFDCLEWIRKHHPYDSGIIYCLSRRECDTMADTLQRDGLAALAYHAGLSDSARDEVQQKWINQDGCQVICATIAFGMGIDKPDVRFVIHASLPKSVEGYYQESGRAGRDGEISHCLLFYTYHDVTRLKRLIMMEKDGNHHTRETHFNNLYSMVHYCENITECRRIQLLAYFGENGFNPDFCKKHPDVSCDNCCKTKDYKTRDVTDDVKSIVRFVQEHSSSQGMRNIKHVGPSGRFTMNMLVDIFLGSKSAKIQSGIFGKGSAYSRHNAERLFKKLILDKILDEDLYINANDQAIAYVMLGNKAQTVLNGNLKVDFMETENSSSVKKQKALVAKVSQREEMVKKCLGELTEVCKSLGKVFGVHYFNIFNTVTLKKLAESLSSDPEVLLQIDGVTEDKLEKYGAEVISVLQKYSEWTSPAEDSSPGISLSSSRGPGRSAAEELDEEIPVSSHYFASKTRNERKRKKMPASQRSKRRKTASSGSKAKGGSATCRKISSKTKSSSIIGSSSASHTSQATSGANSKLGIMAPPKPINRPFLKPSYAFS
Tumor susceptibility gene 101 protein (Homo sapiens), sequence (Q99816 whole entry, looked up, the tested form may be a part): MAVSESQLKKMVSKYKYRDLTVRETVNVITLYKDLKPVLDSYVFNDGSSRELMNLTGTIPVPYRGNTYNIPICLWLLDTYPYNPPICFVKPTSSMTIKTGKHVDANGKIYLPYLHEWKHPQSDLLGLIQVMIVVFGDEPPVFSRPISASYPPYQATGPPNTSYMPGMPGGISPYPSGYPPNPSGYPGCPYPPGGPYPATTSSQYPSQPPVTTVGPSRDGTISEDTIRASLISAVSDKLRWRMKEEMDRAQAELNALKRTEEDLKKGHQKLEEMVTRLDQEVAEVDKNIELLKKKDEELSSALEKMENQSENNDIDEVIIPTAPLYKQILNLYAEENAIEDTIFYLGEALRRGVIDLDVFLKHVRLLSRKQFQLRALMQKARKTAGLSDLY
DNA polymerase III PolC-type (Bacillus subtilis (strain 168)), sequence (P13267 whole entry, looked up): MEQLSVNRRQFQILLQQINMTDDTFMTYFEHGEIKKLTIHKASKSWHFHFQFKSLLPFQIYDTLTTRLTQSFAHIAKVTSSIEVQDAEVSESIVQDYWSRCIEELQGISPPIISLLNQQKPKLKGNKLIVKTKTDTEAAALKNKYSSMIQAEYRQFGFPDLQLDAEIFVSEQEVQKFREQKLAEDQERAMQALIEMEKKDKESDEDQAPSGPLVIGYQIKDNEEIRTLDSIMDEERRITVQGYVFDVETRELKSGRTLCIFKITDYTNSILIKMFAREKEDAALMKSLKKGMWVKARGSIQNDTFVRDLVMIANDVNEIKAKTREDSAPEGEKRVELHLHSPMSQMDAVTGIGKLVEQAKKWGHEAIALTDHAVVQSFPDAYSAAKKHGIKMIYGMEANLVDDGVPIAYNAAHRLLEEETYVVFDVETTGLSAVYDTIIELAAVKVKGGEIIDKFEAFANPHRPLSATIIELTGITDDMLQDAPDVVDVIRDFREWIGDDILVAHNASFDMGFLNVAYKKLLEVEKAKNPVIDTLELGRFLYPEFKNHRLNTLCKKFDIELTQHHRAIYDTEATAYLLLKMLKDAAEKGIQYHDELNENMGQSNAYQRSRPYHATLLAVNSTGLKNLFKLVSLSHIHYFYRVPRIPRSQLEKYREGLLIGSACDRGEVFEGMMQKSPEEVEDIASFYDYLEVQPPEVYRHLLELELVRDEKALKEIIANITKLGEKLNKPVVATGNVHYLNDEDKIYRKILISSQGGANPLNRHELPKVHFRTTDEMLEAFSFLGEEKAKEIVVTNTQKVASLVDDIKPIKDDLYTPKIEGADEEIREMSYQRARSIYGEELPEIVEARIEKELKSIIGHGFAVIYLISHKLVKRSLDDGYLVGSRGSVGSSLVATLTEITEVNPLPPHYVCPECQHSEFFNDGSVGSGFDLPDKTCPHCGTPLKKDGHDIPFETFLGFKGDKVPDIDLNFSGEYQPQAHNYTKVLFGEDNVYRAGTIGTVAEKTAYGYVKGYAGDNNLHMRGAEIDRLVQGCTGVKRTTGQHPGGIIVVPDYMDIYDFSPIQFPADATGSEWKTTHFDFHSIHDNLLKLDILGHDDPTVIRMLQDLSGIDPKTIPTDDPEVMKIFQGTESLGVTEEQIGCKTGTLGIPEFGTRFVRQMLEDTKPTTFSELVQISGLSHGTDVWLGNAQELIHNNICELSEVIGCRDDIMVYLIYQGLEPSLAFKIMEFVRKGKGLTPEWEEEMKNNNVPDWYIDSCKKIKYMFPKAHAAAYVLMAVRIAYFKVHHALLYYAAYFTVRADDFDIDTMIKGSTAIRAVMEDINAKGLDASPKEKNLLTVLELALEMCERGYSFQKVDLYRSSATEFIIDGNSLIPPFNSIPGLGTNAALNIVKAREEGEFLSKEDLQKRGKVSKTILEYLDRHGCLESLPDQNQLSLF
Ferritin light chain (Equus caballus), sequence (P02791 2-175 limits assumed): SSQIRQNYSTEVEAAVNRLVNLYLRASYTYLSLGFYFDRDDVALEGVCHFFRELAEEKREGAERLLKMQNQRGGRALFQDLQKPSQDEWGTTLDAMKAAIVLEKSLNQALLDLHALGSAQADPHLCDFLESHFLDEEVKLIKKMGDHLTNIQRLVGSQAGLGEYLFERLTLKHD

Turning to `CCCN(CCC)CCc1ccc(O)c(O)c1`, in [1], the Potency was 11.2 µM (active). Also, the outcome in [2], in assay [12] and in assay [14] was inactive. In addition, the Potency result in [3], in [4], in assay [5], in [6], in assay [7] and in [8] was “inactive” in each case. Moreover, the Potency result in assay [9], in assay [10], in assay [11] and in assay [13] was “inactive” in each case.
With `C[N+](C)(C)CC#CCOC(=O)Nc1cccc(Cl)c1`, the outcome in [15], in assay [2], in assay [12] and in assay [14] was inactive. Also, the Potency entry in assay [3], in [16], in assay [5], in assay [6], in assay [8] and in assay [9] was “inactive” each time. The Potency result in [10], in assay [11], in [13] and in assay [17] was “inactive” each time.
As to `CN1CCC(c2c[nH]c3ccc(O)cc23)CC1`, the call in [15], in [2], in assay [12] and in [14] was inactive. Further, the Potency result in assay [3], in [16], in assay [6], in assay [7], in assay [8] and in assay [9] was “inactive” throughout. Also, the Potency result in [10], in assay [11], in [13] and in [17] was “inactive” in each case.
`C[N+]1(C)C2CCC1CC(OC(=O)c1c[nH]c3ccccc13)C2` (stereo not drawn): the Potency in assay [1] and in assay [9] was 14.1 µM (active) throughout. The Potency entry in [3], in assay [5], in [6], in [7], in assay [10] and in assay [11] was “inactive” throughout. For the same compound, the Potency entry in assay [13] and in assay [17] was “inactive” in each case. Also, the compound was called inactive in assay [14].
As for `Clc1cc(I)cc(Cl)c1NC1=NCCN1`, the compound was called inactive in assay [15], in assay [2], in assay [12] and in [14]. For the same compound, the Potency entry in assay [3], in assay [16], in [5], in assay [6], in assay [7] and in assay [9] was “inactive” in each case. Further, the Potency entry in assay [10], in [11] and in [13] was “inactive” in each case.
As to `O=C/C=C/c1ccccc1`, the compound was called inactive in [18].
As to `C=CCN1C[C@@H](C)N([C@H](c2ccc(C(=O)N(CC)CC)cc2)c2cccc(OC)c2)C[C@@H]1C`, in [1], the Potency was 4.47 µM (active). In addition, the Potency result in [3], in [6], in [7], in assay [8], in assay [9] and in assay [10] was “inactive” each time. For the same compound, the Potency entry in assay [11] and in assay [13] was “inactive” in each case. The result in assay [14] was inactive.
Take `CCCCCCCCCCCCCC(=O)O[C@@H]1[C@@H](C)[C@@]2(O)[C@@H](C=C(CO)C[C@@]3(O)C(=O)C(C)=C[C@@H]23)C2C(C)(C)[C@@]21OC(C)=O` (stereo partly drawn): the Potency in assay [1] was 12.6 µM (active). For the same compound, the Potency entry in [3], in assay [10] and in [11] was “inactive” each time.
For `O=C1CC[C@@]2(O)C3Cc4ccc(O)c5c4C2(CCN3CC2CC2)[C@H]1O5` (stereo partly drawn), the result in [15], in [2] and in assay [14] was inactive. Moreover, the Potency result in assay [3], in [16], in assay [5], in assay [6], in assay [7] and in assay [8] was “inactive” each time. For the same compound, the Potency entry in assay [9], in [11] and in assay [13] was “inactive” in each case.
On to `Ic1ccccc1CNC1C2CCN(CC2)C1C(c1ccccc1)c1ccccc1` (stereo not drawn), for which the Potency was 11.2 µM (active) in [1]; 16.5 µM (active) in [5]; 6.56 µM (active) in assay [6]; 6.56 µM (active) in [7]; 17.8 µM (active) in assay [9]. Further, the Potency result in [3], in [4], in assay [10], in assay [11] and in assay [17] was “inactive” in each case. Further, in assay [12], the compound was called inactive.
Consider `COc1ccc2c(c1)/C(=C/c1cnc[nH]1)C(=O)N2`, for which the Potency is 12.6 µM (active) in [1] and 10.4 µM (active) in [16]. The Potency entry in assay [3], in assay [4], in [8], in assay [10], in [11] and in [17] was “inactive” throughout. In addition, the compound was classed as inactive in assay [14].
In the case of `NC(N)=Nc1ccc2[nH]c3c(c2c1)C[C@@]1(O)[C@H]2Cc4ccc(O)c5c4[C@@]1(CCN2CC1CC1)[C@H]3O5`, the Potency result in assay [1], in assay [3], in assay [4], in [6], in [7] and in assay [10] was “inactive” each time. Further, the Potency in assay [8] was 0.891 µM (active).
Turning to `CCCCCl`, in assay [18], the result was inactive.
With `C[C@]12Cc3cn4c(nc3C=C1CCC1C2CC[C@@]2(C)[C@H]1CC[C@@]2(O)C#N)nc1ccccc14` (stereo partly drawn), the Potency in assay [1] was 5.62 µM (active); in assay [9], 12.6 µM (active); in assay [13] it was 13 µM (active). The call in assay [2] was inactive. In addition, the Potency entry in assay [3], in assay [6], in assay [7], in assay [8], in assay [10] and in [11] was “inactive” throughout.
For the compound `CC(C)CCON=O`, the outcome in assay [18] was inactive.
Take `CCCCCCC(C)(C)c1ccc([C@@H]2C[C@H](O)CC[C@H]2CCCO)c(O)c1`: in assay [1], the Potency was 2.82 µM (active). Further, the Potency result in [3], in assay [6], in assay [10], in assay [13] and in assay [17] was “inactive” in each case. Also, the outcome in [12] and in assay [14] was inactive.
As for `S=C=S`, the result in assay [18] was inactive.
`CCS(=O)(=O)Nc1cccc(C(=C2CCCCC2)c2cnc[nH]2)c1`: the Potency in assay [1] is 12.6 µM (active). Also, the Potency result in [3], in [16], in [6], in assay [7], in [8] and in assay [9] was “inactive” throughout. Also, the Potency entry in assay [10], in assay [11], in assay [13] and in assay [17] was “inactive” in each case. Moreover, the outcome in assay [12] was inactive.
